Experimental data: PubChem BioAssay AID1159580 (chemical genetic matrix, 2015)
Values joined by “and” are separate entries in the source; they are usually repeats but may differ in a detail not shown here. Equal values may be shown once. Out of some 5,500 compounds screened, about 2,000 (36%) were called active. Inconclusive results (about 18%) are left out. No stated cut-off is given here; in the data, active means normalized growth mostly below about 0.91 (no sharp cut-off); inconclusive means no clear call, values can overlap the other calls; inactive means mostly above about 0.92. Some of the results follow.

Experiment: chemical genetic growth profiling, strain panel (AID 1159580);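 further: tested at 20 µM; growth read once vehicle control cultures reached saturation at 30 °C; 1 = growth at the plate median or of vehicle wells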
Details: growth OD

Measured: normalized growth

CC(CN1c2ccccc2Sc2ccccc21)N(C)C (configuration not stated)
inactive: S. cerevisiae deletion strains, locus YKL009W, strain mrt4, stronger effect = lower value 0.924 | S. cerevisiae deletion strains, locus YKL068W, stronger effect = lower value 0.982 | S. cerevisiae deletion strains, locus YKL085W, strain MDH1 (second series), stronger effect = lower value 0.965 | S. cerevisiae deletion strains, locus YKL085W, strain MDH1, stronger effect = lower value 0.965 | S. cerevisiae deletion strains, locus YKL160W, strain elf1, stronger effect = lower value 0.913 | S. cerevisiae deletion strains, locus YKL190W, strain CNB1, stronger effect = lower value 0.995 | S. cerevisiae deletion strains, locus YKR001C, strain vps1, stronger effect = lower value 0.968 | S. cerevisiae deletion strains, locus YKR026C, strain gcn3, stronger effect = lower value 0.972 | S. cerevisiae deletion strains, locus YKR091W, strain srl3, stronger effect = lower value 0.983 | S. cerevisiae deletion strains, locus YLL026W, stronger effect = lower value 0.943 | S. cerevisiae deletion strains, locus YLL041C, strain sdh2, stronger effect = lower value 0.982 | S. cerevisiae deletion strains, locus YLR027C, strain aat2, stronger effect = lower value 0.932 | S. cerevisiae deletion strains, locus YLR039C, strain RIC1, stronger effect = lower value 1.23 | S. cerevisiae deletion strains, locus YLR058C, strain SHM2, stronger effect = lower value 0.957 | S. cerevisiae deletion strains, locus YLR102C, strain apc9, stronger effect = lower value 0.981 | S. cerevisiae deletion strains, locus YLR113W, strain HOG1, stronger effect = lower value 1.03 | S. cerevisiae deletion strains, locus YLR221C, strain rsa3, stronger effect = lower value 0.969 | S. cerevisiae deletion strains, locus YLR258W, strain gsy2, stronger effect = lower value 0.974 | S. cerevisiae deletion strains, locus YLR262C, strain YPT6 (second series), stronger effect = lower value 1.07 | S. cerevisiae deletion strains, locus YLR262C, strain YPT6, stronger effect = lower value 1.34 | S. cerevisiae deletion strains, locus YLR268W, strain sec22, stronger effect = lower value 0.947 | S. cerevisiae deletion strains, locus YLR320W, strain mms22, stronger effect = lower value 0.944 | S. cerevisiae deletion strains, locus YLR330W, strain CHS5, stronger effect = lower value 0.993 | S. cerevisiae deletion strains, locus YLR342W, strain FKS1 (second series), stronger effect = lower value 0.928 | S. cerevisiae deletion strains, locus YLR357W, strain rsc2, stronger effect = lower value 0.99 | S. cerevisiae deletion strains, locus YLR370C, strain arc18, stronger effect = lower value 0.938 | S. cerevisiae deletion strains, locus YLR371W, strain rom2, stronger effect = lower value 0.962 | S. cerevisiae deletion strains, locus YLR384C, strain iki3, stronger effect = lower value 0.968 | S. cerevisiae deletion strains, locus YLR418C, strain cdc73, stronger effect = lower value 0.955 | S. cerevisiae deletion strains, locus YML016C, strain PPZ1, stronger effect = lower value 0.985 | S. cerevisiae deletion strains, locus YML032C, strain rad52, stronger effect = lower value 0.908 | S. cerevisiae deletion strains, locus YML120C, strain ndi1, stronger effect = lower value 0.921 | S. cerevisiae deletion strains, locus YML124C, strain tub3, stronger effect = lower value 0.983 | S. cerevisiae deletion strains, locus YMR058W, strain fet3, stronger effect = lower value 0.94 | S. cerevisiae deletion strains, locus YMR078C, strain ctf18, stronger effect = lower value 0.98 | S. cerevisiae deletion strains, locus YMR125W, strain sto1, stronger effect = lower value 0.988 | S. cerevisiae deletion strains, locus YMR129W, stronger effect = lower value 0.97 | S. cerevisiae deletion strains, locus YMR205C, strain PFK2, stronger effect = lower value 0.968 | S. cerevisiae deletion strains, locus YMR223W, strain ubp8, stronger effect = lower value 0.992 | S. cerevisiae deletion strains, locus YMR231W, strain pep5, stronger effect = lower value 0.983 | S. cerevisiae deletion strains, locus YMR263W, strain SAP30, stronger effect = lower value 0.999 | S. cerevisiae deletion strains, locus YMR307W, strain GAS1, stronger effect = lower value 1.12 | S. cerevisiae deletion strains, locus YNL067W, strain RPL9B, stronger effect = lower value 0.924 | S. cerevisiae deletion strains, locus YNL071W, strain lat1, stronger effect = lower value 0.969 | S. cerevisiae deletion strains, locus YNL128W, strain TEP1, stronger effect = lower value 1.02 | S. cerevisiae deletion strains, locus YNL175C, strain NOP13, stronger effect = lower value 1.01 | S. cerevisiae deletion strains, locus YNL183C, strain NPR1, stronger effect = lower value 0.964 | S. cerevisiae deletion strains, locus YNL197C, strain WHI3, stronger effect = lower value 1.01 | S. cerevisiae deletion strains, locus YNL209W, strain ssb2, stronger effect = lower value 0.962 | S. cerevisiae deletion strains, locus YNL224C, strain SQS1, stronger effect = lower value 1.01 | S. cerevisiae deletion strains, locus YNL233W, strain BNI4, stronger effect = lower value 0.925 | S. cerevisiae deletion strains, locus YNL248C, strain rpa49, stronger effect = lower value 0.971 | S. cerevisiae deletion strains, locus YNL250W, strain rad50, stronger effect = lower value 0.958 | S. cerevisiae deletion strains, locus YNL271C, strain bni1, stronger effect = lower value 0.973 | S. cerevisiae deletion strains, locus YNL298W, strain CLA4, stronger effect = lower value 0.978 | S. cerevisiae deletion strains, locus YNL307C, strain MCK1, stronger effect = lower value 0.958 | S. cerevisiae deletion strains, locus YNL322C, strain KRE1 (second series), stronger effect = lower value 0.976 | S. cerevisiae deletion strains, locus YNR049C, strain mso1, stronger effect = lower value 0.977 | S. cerevisiae deletion strains, locus YNR052C, strain pop2, stronger effect = lower value 0.976 | S. cerevisiae deletion strains, locus YOL006C, strain TOP1, stronger effect = lower value 0.79 | S. cerevisiae deletion strains, locus YOL012C, strain htz1 1.06 | S. cerevisiae deletion strains, locus YOL147C, strain pex11, stronger effect = lower value 0.976 | S. cerevisiae deletion strains, locus YOR061W, strain CKA2, stronger effect = lower value 0.955 | S. cerevisiae deletion strains, locus YOR069W, strain VPS5, stronger effect = lower value 0.986 | S. cerevisiae deletion strains, locus YOR070C, strain gyp1, stronger effect = lower value 0.965 | S. cerevisiae deletion strains, locus YOR080W, strain dia2, stronger effect = lower value 0.963 | S. cerevisiae deletion strains, locus YOR083W, strain WHI5 (second series), stronger effect = lower value 1.02 | S. cerevisiae deletion strains, locus YOR083W, strain WHI5, stronger effect = lower value 0.898 | S. cerevisiae deletion strains, locus YOR106W, strain vam3, stronger effect = lower value 0.884 | S. cerevisiae deletion strains, locus YOR136W, strain idh2, stronger effect = lower value 0.968 | S. cerevisiae deletion strains, locus YOR144C, strain elg1, stronger effect = lower value 0.989 | S. cerevisiae deletion strains, locus YOR184W, strain ser1, stronger effect = lower value 1.01 | S. cerevisiae deletion strains, locus YOR231W, strain MKK1, stronger effect = lower value 1.01 | S. cerevisiae deletion strains, locus YOR265W, strain rbl2, stronger effect = lower value 0.955 | S. cerevisiae deletion strains, locus YOR270C, strain vph1, stronger effect = lower value 0.998 | S. cerevisiae deletion strains, locus YOR290C, strain snf2, stronger effect = lower value 0.96 | S. cerevisiae deletion strains, locus YOR316C, strain cot1, stronger effect = lower value 0.97 | S. cerevisiae deletion strains, locus YPL106C, strain sse1, stronger effect = lower value 0.929 | S. cerevisiae deletion strains, locus YPL240C, strain hsp82, stronger effect = lower value 0.965 | S. cerevisiae deletion strains, locus YPL241C, strain CIN2, stronger effect = lower value 0.989 and 0.995 | S. cerevisiae deletion strains, locus YPL256C, strain CLN2, stronger effect = lower value 1.07 | S. cerevisiae deletion strains, locus YPR119W, strain clb2, stronger effect = lower value 0.971 | S. cerevisiae deletion strains, locus YPR141C, strain kar3, stronger effect = lower value 0.976 | S. cerevisiae deletion strains, locus YPR163C, strain tif3, stronger effect = lower value 0.928 | S. cerevisiae deletion strains, locus YPR167C, strain met16, stronger effect = lower value 0.97 | S. cerevisiae deletion strains, strain wtn01, stronger effect = lower value 0.957 | S. cerevisiae strains, strain wild type, stronger effect = lower value 0.975
active: S. cerevisiae deletion strains, locus YLL001W, strain dnm1, stronger effect = lower value 0.879 | S. cerevisiae deletion strains, locus YLR342W, strain FKS1, stronger effect = lower value 0.844 | S. cerevisiae deletion strains, locus YOR001W, strain rrp6, stronger effect = lower value 0.889 | S. cerevisiae deletion strains, locus YPL051W, strain arl3, stronger effect = lower value 0.863 | S. cerevisiae deletion strains, locus YPL078C, strain atp4, stronger effect = lower value 0.838
